The source of these data is PubChem BioAssay (Tox21).

Test [1] is described as follows: qHTS assay to identify small molecule antagonists of the thyroid receptor (TR) signaling pathway - cell viability counter screen (AID 743064). Also: nearly all actives have a fitted effect of over 50% in size. Also: potency is read from the fitted curve at half-maximal effect. Summed up:
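Rat GH3 pituitary tumor cells stably expressing two TR response elements driving luciferase were plated, rested 4 h, then dosed with library compounds and T3 (1 nM final). After 23.5 h at 37 °C, CellTiter-Fluor was added for 30 min and fluorescence recorded.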
Background: In qHTS, concentration-response curves come from the screen itself.

The nature of test [2]: qHTS assay to identify small molecule antagonists of the thyroid receptor (TR) signaling pathway (AID 743065). Also: nearly all actives have a fitted effect of over 55% in size. Also: potency is read from the fitted curve at half-maximal effect. Summed up:
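Antagonism measured as loss of luciferase signal in GH3 cells stably carrying a TRE-luciferase reporter, co-treated with compound and T3 (1 nM final) for 23.5 h at 37 C. Viability was read in the same well by CellTiter-Fluor.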

Test [3] concerns thyroid hormone receptor (rat, GH3 cells). Description: qHTS assay to identify small molecule agonists of the thyroid receptor (TR) signaling pathway (AID 743066; calls by dose curve).
Test [4] concerns the target Estrogen receptor (Homo sapiens) (UniProt P03372). Description: qHTS assay to identify small molecule antagonists of the estrogen receptor alpha (ER-alpha) signaling pathway (AID 743069; active = well fitted curve in the direction sought with a large enough effect in the signal ratio in the repeat runs, not every such curve was filed as active; inconclusive = weak or mixed curves, or effect the other way; inactive = no such curve, though single readings can be large or run the other way; the % refers to the signal ratio; also: potency is read from the fitted curve at half-maximal effect). Summed up:
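Antagonist mode: compounds in DMSO were co-added with 17beta-estradiol to ER-alpha-bla HEK293 cells (2% charcoal-stripped serum) and left 18 h at 37C. Reporter inhibition was measured as FRET fluorescence after 2 h LiveBLAzer substrate at room temperature.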

The target is the same in test [5]. Description: qHTS assay to identify small molecule agonists of the estrogen receptor alpha (ER-alpha) signaling pathway (AID 743075; calls by dose curve;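 also: HEK293 GripTite cells with ER-alpha and UAS-driven beta-lactamase reporter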; also: potency is read from the fitted curve at half-maximal effect).
Test [6] has the same target. Nature of the test: qHTS assay to identify small molecule agonists of the estrogen receptor alpha (ER-alpha) signaling pathway using the BG1 cell line (AID 743079). Also: nearly all actives have a fitted effect of over 20% in size. Also: potency is read from the fitted curve at half-maximal effect. Particulars: BG1Luc4E2 cells, ERE-luciferase agonist, 22 h; activation: at 70.3 µM (top of the series).
Test [7] is described as follows: qHTS assay to identify small molecule antagonists of the estrogen receptor alpha (ER-alpha) signaling pathway using the BG1 cell line - cell viability counter screen (AID 743081).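 Also: compound given together with 17beta-estradiol as the ER stimulus; nearly all actives have a fitted effect of over 45% in size.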 Also: potency is read from the fitted curve at half-maximal effect.
The next test addresses Aromatase (Homo sapiens) (UniProt P11511). Nature of the test: qHTS assay to identify aromatase inhibitors (AID 743083). Also: nearly all actives have a fitted effect of over 55% in size. Also: potency is read from the fitted curve at half-maximal effect.
Test [8] is described as follows: qHTS assay to identify small molecule antagonists of the estrogen receptor alpha (ER-alpha) signaling pathway - cell viability counter screen (AID 743074; calls by dose curve;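 also: HEK293 cells carrying ER-alpha-UAS-bla reporter stimulated with 17beta-estradiol; nearly all actives have a fitted effect of over 45% in size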; also: potency is read from the fitted curve at half-maximal effect).
A short description of test [9]: qHTS assay to identify small molecule antagonists of the estrogen receptor alpha (ER-alpha) signaling pathway using the BG1 cell line (AID 743080; calls by dose curve;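 also: BG1 cells stimulated with 17beta-estradiol alongside compound; nearly all actives have a fitted effect of over 25% in size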). A digest of the protocol:
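Luciferase inhibition measured with ONE-Glo after 30 min at RT in BG1Luc4E2 cells given test compounds and 17beta-estradiol for 21.5 h at 37 C; CellTiter-Fluor viability read in the same wells beforehand.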

The source made the active and inactive calls. Unless noted, calls follow the shape of the dose curve; as a rule, active = well fitted curve in the direction sought with a large enough effect in the repeat runs; inconclusive = weak or mixed curves; inactive = no such curve, though single readings can be large; an effect the other way counts as inactive or inconclusive.

Chain of Estrogen receptor (Homo sapiens) (P03372 whole entry, looked up): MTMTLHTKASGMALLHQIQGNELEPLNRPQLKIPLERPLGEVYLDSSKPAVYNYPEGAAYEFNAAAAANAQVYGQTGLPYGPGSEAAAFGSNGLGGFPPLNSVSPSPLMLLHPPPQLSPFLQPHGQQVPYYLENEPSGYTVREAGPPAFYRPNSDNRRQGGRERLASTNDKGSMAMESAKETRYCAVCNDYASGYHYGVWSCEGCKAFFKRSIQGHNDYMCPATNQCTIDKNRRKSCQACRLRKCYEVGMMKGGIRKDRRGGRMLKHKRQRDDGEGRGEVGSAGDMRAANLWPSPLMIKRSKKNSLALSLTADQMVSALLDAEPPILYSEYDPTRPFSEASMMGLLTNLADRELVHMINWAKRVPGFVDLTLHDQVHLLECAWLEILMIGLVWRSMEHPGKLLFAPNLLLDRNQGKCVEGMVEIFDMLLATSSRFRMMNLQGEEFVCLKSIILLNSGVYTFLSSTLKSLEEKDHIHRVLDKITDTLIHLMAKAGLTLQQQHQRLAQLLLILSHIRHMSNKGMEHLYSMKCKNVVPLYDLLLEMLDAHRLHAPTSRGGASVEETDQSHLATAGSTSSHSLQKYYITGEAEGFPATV
Chain of Aromatase (Homo sapiens) (P11511 whole entry, looked up): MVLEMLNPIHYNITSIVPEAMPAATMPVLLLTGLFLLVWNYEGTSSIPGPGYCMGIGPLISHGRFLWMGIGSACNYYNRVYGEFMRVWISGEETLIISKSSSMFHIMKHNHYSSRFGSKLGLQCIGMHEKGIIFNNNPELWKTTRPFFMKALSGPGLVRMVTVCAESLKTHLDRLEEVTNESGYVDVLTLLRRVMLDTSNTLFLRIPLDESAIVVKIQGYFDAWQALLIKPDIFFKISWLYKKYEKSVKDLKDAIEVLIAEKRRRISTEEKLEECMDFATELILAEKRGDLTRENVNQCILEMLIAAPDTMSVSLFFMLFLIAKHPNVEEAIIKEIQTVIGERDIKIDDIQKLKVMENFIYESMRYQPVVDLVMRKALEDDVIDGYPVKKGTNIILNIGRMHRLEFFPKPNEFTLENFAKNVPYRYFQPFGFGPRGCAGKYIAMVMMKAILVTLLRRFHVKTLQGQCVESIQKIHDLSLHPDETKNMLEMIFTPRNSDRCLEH

Consider `Cc1ncc(COP(=O)(O)O)c(CN)c1O`, for which the Potency result in [1], in [2], in test [3], in test [4], in test [5] and in test [6] was “inactive” each time. The Potency result (in [7]; in the test with Aromatase (Homo sapiens)) was “inactive” each time.

Turning to `O=S(=O)(O)CCCS(=O)(=O)O`, the Potency entry in test [1], in [2], in test [3], in test [8], in [5] and in test [6] was “inactive” in each case. Moreover, the Potency entry (in test [9]; in test [7]; in the test with Aromatase (Homo sapiens)) was “inactive” throughout.

For `CCc1ccc(S(=O)(=O)O)cc1`, the Potency entry in test [1], in [2], in [3], in test [8], in test [9] and in test [7] was “inactive” in each case. In the test with Aromatase (Homo sapiens), the Potency result is “inactive”. Also, the results for the Potency in test [5] and in test [6] were 4.77 µM [inconclusive] (active) and 0.298 µM (active), respectively.

`CCCCCCCCCCCCCCCCOCCOCCOCCOCCOCCOCCOCCOCCOCCOCCOCCOCCOCCOCCOCCOCCOCCOCCOCCOCCO`: the Potency in [1] is 29.8 µM (active); in [2], 26.6 µM (active); in test [4] it was 4.25 µM [inconclusive] (active); in test [8] it was 21.3 µM (active); in test [7], 23.7 µM (active). In addition, in [3], the Potency entry is “inactive”.

With `Cc1onc(-c2ccccc2)c1C(=O)N[C@@H]1C(=O)N2[C@@H]1SC(C)(C)[C@@H]2C(=O)O`, the Potency entry in test [1], in test [2], in [3], in [4], in [5] and in test [6] was “inactive” in each case. In addition, the Potency entry (in test [9]; in test [7]; with Aromatase (Homo sapiens)) was “inactive” in each case.

In the case of `CN(C)c1ccc(C(=C2C=CC(=[N+](C)C)C=C2)c2c(O)c(S(=O)(=O)[O-])cc3cc(S(=O)(=O)O)ccc23)cc1`, the Potency in test [1] was 29.8 µM (active); in [2], 11.9 µM (active); in test [7] it was 23.7 µM (active); in the test with Aromatase (Homo sapiens) it was 26.6 µM (active). Further, the Potency entry in test [3], in [4] and in [5] was “inactive” throughout.

With `C[N+](C)(CCCCCC[N+](C)(C)C1c2ccccc2-c2ccccc21)C1c2ccccc2-c2ccccc21`, the Potency result in test [1], in test [2], in test [3], in test [4], in [5] and in [6] was “inactive” each time. Also, the Potency result (in test [9]; in [7]; in the test with Aromatase (Homo sapiens)) was “inactive” in each case.

In the case of `O=C(O)c1ccc(OCCn2ccnc2)cc1`, the Potency result in [1], in test [2], in test [3], in test [8], in test [5] and in test [6] was “inactive” throughout. Moreover, the Potency entry (in test [9]; in test [7]; in the test with Aromatase (Homo sapiens)) was “inactive” each time.

In the case of `N[C@H](CC(=O)O)C(=O)O`, the Potency result in test [1], in test [2], in [3], in [8], in test [5] and in [6] was “inactive” in each case. Also, the Potency result (in [9]; in test [7]; with Aromatase (Homo sapiens)) was “inactive” each time.

Turning to `Cc1c(O)cc2c(c1C)O[C@](C)(CCC[C@H](C)CCC[C@H](C)CCCC(C)C)CC2`, the Potency result in test [1], in [2], in [3], in test [8], in [5] and in test [6] was “inactive” in each case. The Potency entry (in test [9]; in test [7]; with Aromatase (Homo sapiens)) was “inactive” throughout.

With `C[C@]12CC[C@@H]3c4ccc(O)cc4CC[C@H]3[C@@H]1CC[C@@H]2OP(=O)(O)O`, the Potency result in test [1], in test [2], in test [3], in test [8], in test [9] and in [7] was “inactive” each time. For the same compound, the Potency entry in the test with Aromatase (Homo sapiens) is “inactive”. The Potency in test [5] is 0.0013 µM [inconclusive] (active); in test [6] it was 0.0021 µM (active).

Turning to `O=C(NNCS(=O)(=O)O)c1ccncc1`, the Potency result in test [1], in [2], in test [3], in test [8], in [5] and in [6] was “inactive” each time. In addition, the Potency result (in [9]; in test [7]; in the test with Aromatase (Homo sapiens)) was “inactive” each time.

Consider `CC(=O)Oc1c(C)cc(OCC(O)CNC(C)C)c(C)c1C` (stereo unspecified), for which the Potency result in [1], in [2], in test [3], in test [8], in test [9] and in test [7] was “inactive” in each case. Moreover, the Potency entry with Aromatase (Homo sapiens) is “inactive”. In addition, the Potency is 10.7 µM [inconclusive] (active) in [5] and 3.76 µM (active) in [6].

On to `CC(=O)OC[C@H]1O[C@@H](O[C@H]2[C@H](O)[C@@H](OC(=O)c3ccccc3C(=O)O)[C@H](O)O[C@@H]2COC(C)=O)[C@H](O)[C@@H](OC(=O)c2ccccc2C(=O)O)[C@@H]1O`, for which the Potency result in test [1], in test [2], in [3], in [4], in [5] and in [6] was “inactive” each time. The Potency result (in test [9]; in [7]; with Aromatase (Homo sapiens)) was “inactive” each time.

For the compound `CC(Oc1ccccc1)C(=O)N[C@@H]1C(=O)N2[C@@H]1SC(C)(C)[C@@H]2C(=O)O` (stereo partly specified), the Potency result in test [1], in [2], in test [3], in [8], in [5] and in test [6] was “inactive” throughout. Moreover, the Potency entry (in test [9]; in test [7]; in the test with Aromatase (Homo sapiens)) was “inactive” each time.

On to `CCOC(=O)Cc1cccc(-c2cc(CCCCCCc3ccc(O[C@H]4O[C@H](COC(C)=O)[C@@H](OC(C)=O)[C@H](OC(C)=O)[C@@H]4OC(C)=O)c(-c4cccc(CC(=O)OCC)c4)c3)ccc2O[C@H]2O[C@H](COC(C)=O)[C@@H](OC(C)=O)[C@H](OC(C)=O)[C@@H]2OC(C)=O)c1`, for which the Potency entry in test [1], in test [2], in [3], in test [8], in test [5] and in [6] was “inactive” in each case. The Potency entry (in test [9]; with Aromatase (Homo sapiens)) was “inactive” throughout.

Regarding `NC(=O)c1ccc[n+]([C@@H]2O[C@H](COP(=O)([O-])OP(=O)(O)OC[C@H]3O[C@@H](n4cnc5c(N)ncnc54)[C@H](O)[C@@H]3O)[C@@H](O)[C@H]2O)c1`, the Potency entry in [1], in test [2], in test [3], in [4], in [5] and in [6] was “inactive” in each case. The Potency entry (in [9]; in test [7]; with Aromatase (Homo sapiens)) was “inactive” each time.
